Screens: PubChem BioAssay, several laboratories
Most compounds without a hit are left out; they make up all but 4.8% or so of the library.
Hsp70 activator: transcriptional activators of Hsp70. actives 0.04% (n = 200,000). activation, % at 10 µM. HeLa Hsp70 promoter luciferase reporter, luminescence; scaled: vehicle 0, proteasome-inhibitor control 100%. AID 1203;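 active means activation above the mean across all tested compounds plus 3 SD, cutoff set per campaign, cut at about 5.5% in these data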;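 further: 100% = MG132 at 30 µM as the positive control and 0% = DMSO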
STAT1 activator: activators of IFN-gamma induced STAT1 signaling | NIH 3T3 STAT1-luciferase reporter, luminescence; 100% = IFN-gamma alone, no compound | activation (% of control), % at 5.5 µM | actives 2.6% (n = 200,000) | AID 932;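 active means activation above the screen-wide mean activation plus 3 SD, cut at about 130% in these data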;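 further: raw ratio to IFN-gamma control signal so 100% means no change and 0% no light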
Wee1 stabilizer: human Wee1 degradation inhibition, primary screen; HeLa Luc-Wee1K328M stability, luciferase luminescence; 100% = proteasome inhibitor MG132 effect; reporter increase, % at 5 µM; actives 1.2% (n = 220,000);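 active means activation above the mean of all tested compounds plus 3 SD, set per screening run, cut at about 8.8% in these data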;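 further: cells exposed to compound for 20 h before luminescence read; 0% = DMSO alone and 100% = MG132 at 30 µM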
Target sequence (P30291 whole entry K328M): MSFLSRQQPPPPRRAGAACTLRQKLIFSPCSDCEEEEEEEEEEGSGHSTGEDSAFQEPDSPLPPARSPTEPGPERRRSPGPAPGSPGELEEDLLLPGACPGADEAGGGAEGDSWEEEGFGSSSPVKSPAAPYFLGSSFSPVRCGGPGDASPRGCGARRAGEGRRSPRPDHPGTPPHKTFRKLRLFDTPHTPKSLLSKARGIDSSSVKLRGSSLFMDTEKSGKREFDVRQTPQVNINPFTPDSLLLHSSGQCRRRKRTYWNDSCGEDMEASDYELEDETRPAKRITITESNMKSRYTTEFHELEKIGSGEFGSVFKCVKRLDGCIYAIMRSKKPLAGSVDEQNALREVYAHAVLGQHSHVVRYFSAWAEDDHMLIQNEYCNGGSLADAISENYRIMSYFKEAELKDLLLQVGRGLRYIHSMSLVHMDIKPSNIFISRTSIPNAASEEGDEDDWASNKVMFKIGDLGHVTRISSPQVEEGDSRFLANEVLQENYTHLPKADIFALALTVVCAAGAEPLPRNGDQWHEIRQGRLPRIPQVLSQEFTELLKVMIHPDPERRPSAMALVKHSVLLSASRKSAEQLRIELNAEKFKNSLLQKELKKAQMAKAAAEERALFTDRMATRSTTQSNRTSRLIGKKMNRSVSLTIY
APP 5UTR inh: APP translation inhibition; actives 0.82% (n = 190,000); SH-SY5Y APP 5'UTR-luciferase reporter, luminescence; inhibition, % at 2 µM; AID 1285;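 active means inhibition above a set limit, derived from the sample mean plus 3 SD, cut at about 45% in these data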
APP 5'UTR act: APP 5'UTR luciferase reporter activation | activation, % at 2 µM | SH-SY5Y APP 5'UTR luciferase reporter, luminescence; zero percent = DMSO vehicle wells | actives 1% (n = 190,000);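 active means activation above a set limit, based on mean plus 3 SD of controls, cut at about 140% in these data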
NF-kB neuron act: compounds increasing NF-kB expression in human neuronal cells; AID 1239; NF-kB reporter expression; hits give high values; actives 1.6% (n = 190,000); fold change at 12.5 µM; in the data active means fold change above about 3.3
* hit, by the source's call; / = not tested or not shown.

SMILES	Hsp70 activator	STAT1 activator	Wee1 stabilizer	APP 5UTR inh	APP 5'UTR act	NF-kB neuron act
CC1=Nc2cc(C(=O)NCCCOC(C)C)ccc2Sc2ccc(C)cc21	0	106	-1	95*	-95	1.7
CS(=O)(=O)c1ccc(-c2cn3cc(C(=O)O)ccc3n2)cc1	0	79	7	-16	16	1.5
O=C1S/C(=C/c2ccc(N3CCOCC3)o2)C(=O)N1Cc1ccc(F)cc1	0	97	1	-14	14	1.7
Cc1ccc(SCc2cn3c(C)csc3n2)cc1	0	126	5	-199	199*	5.7*
O=C(NCc1ccco1)C1CCCN1C(=O)Nc1ccccc1Cl (centres undefined)	1	98	-2	-12	12	1.1
CN=c1oc2ccc(Cl)cc2cc1C(N)=O	1	96	-3	9	-9	0.96
CCc1nc2sc3c(c2c(=O)o1)CCCC3	0	88	-3	-6	6	0.93
N#CCc1ccc(NC(=O)Nc2cccc(Cl)c2)cc1	0	111	4	-27	27	1.6
O=C1c2ccccc2C(=O)N1CCSc1nncs1	-1	115	1	-9	9	1.1
CCC(C)(C(=O)NC1CCCCC1)N(Cc1ccco1)C(=O)CC1NC(=O)NC1=O (centres undefined)	0	93	8	-12	12	1.1
CCOc1ccc(-c2cc(CCCC(=O)Nc3cccc(OC)c3)no2)cc1	0	97	-2	80*	-79	0.68
CS(=O)(=O)c1ccccc1C(=O)N1CCN(Cc2ccccc2)CC1	0	101	-2	-11	11	0.94
C[C@H](NC(N)=O)C(=O)Nc1ccc(OCc2ccccc2)cc1	0	132*	5	-52	52	2.2
Cc1ccc2nc(N3CCN(c4cccc(C)c4C)CC3)c3nnnn3c2c1	0	96	10*	6	-6	0.66
CCc1ccc(/C=C2\SC(=S)N(CCC(=O)N3CCN(C)CC3)C2=O)cc1	0	106	-1	9	-9	3.3*
O=C(N/N=C/C1CCCCC1)c1cc(Cl)ccc1O	0	97	-1	2	-2	1.1
CCc1ccc(/C=C2\SC(N3CCCC3)=NC2=O)cc1	0	120	-1	-12	12	1
O=C(CSc1ncn(-c2ccccc2)n1)c1cccs1	1	129*	0	-102	102	3.5*
Cc1ccc(/C=C2\CCC(C3CCCC3)C2=O)cc1 (centres undefined)	0	102	-1	-157	157*	1.6
COc1ccc(O)c(C(=O)CC(=O)c2ccccc2C)c1	0	145*	8.9*	-77	77	2.3
Cc1cccc(Nc2ncnc3c2cnn3C)c1	0	106	-2	-8	8	1
COc1ccc2cc(C(N)=O)c(=Nc3ccc(C)cc3)oc2c1	0	138*	8	-16	16	1.3
C/C(=N\N=c1/sc2ccccc2n1C)c1ccccn1	0	142*	3	-60	60	2
O=C(N/N=C/c1ccc(F)cc1)c1ccc(Br)cc1	0	112	0	-14	14	1.5
O=C(O)CNc1nc(-c2ccccc2)nc2ccccc12	0	91	0	-1	1	1.2
SMILES	Hsp70 activator	STAT1 activator	Wee1 stabilizer	APP 5UTR inh	APP 5'UTR act	NF-kB neuron act
CC1=NN(S(=O)(=O)c2ccc(F)cc2)C(=O)c2ccccc2O1	0	97	-2	-6	6	1.1
COc1cccc(CN=C2Nc3ccccc3CS2)c1	0	147*	3	-111	111	3.9*
COc1cccc(N2CCN(C(=O)c3ccc4nc(N5CCCCC5)sc4c3)CC2)c1	0	136*	-2	-70	70	2.3
CC1=NN(c2nc(-c3ccc(C)cc3)cs2)C(=O)C1N=Nc1cccc(O)c1 (centres undefined)	0	92	3	5	-5	0.57
Cc1cc(C)n(-c2nncn2/N=C/c2ccccc2F)n1	0	107	2	-17	17	1.1
CCNc1ccccc(C(=O)/C=C/c2ccc3c(c2)OCO3)c1=O	0	103	1	13	-13	1
Cn1ccnc1SCC(=O)c1cccc(Br)c1	0	113	1	-46	46	1.5
Cc1cnc(C(=O)Nc2ccc3c(c2)CCC3)cn1	0	122	2	-163	163*	7.4*
COc1ccc(NC(=O)c2ccc3c(c2)OCO3)cc1Cl	0	121	-2	-138	138*	5*
COc1cc(C)c(S(=O)(=O)N2CCOCC2)cc1C(C)C	0	92	2	18	-18	1.1
CCOC(=O)C1=C2c3cc(OC)c(OC)cc3CC(C)(C)N2C(=O)C1=O	0	91	1	-1	1	1
Cc1ccc(N=Cc2sc(O)c3ccccc23)c(C)c1	1	147*	1	-12	12	1.3
O=C(c1cccc(Br)c1)N1CCN(C(=O)N2CCOCC2)CC1	0	102	6	63*	-63	0.98
COc1ccccc1Oc1ccc(NC(=O)c2ccccc2)cc1	0	108	1	-8	8	1.3
O=C(Nc1ccc2c(c1)oc1ccccc12)c1ccc(Br)o1	0	139*	5	-55	55	1.6
O=C(CCS(=O)(=O)c1ccccc1)Nc1cccc2c1C(=O)NC2=O	0	95	-4	9	-9	1
O=C(COc1ccc(Cl)cc1Cl)Nc1cccnc1	0	99	-1	-78	78	1.3
CC(=O)c1cccc(NC(=O)c2cc3nc(C)cc(C)n3n2)c1	0	145*	0	-92	92	0.99
COc1ccc(/C=N/NC(=O)c2[nH]c3ccc(Br)cc3c2-c2ccccc2)cc1	0	127	0	97*	-97	3.3
O=[N+]([O-])c1ccc(OCC(O)CNC2CCCC2)cc1 (centres undefined)	/	/	-2	/	/	/
CC(=O)Nc1cccc(-c2nc3ccccc3s2)c1	1	148*	0	-64	64	3
O=C1NC(=Nc2ccccc2)S/C1=C/c1cccs1	0	121	3	-56	55	1.9
COc1ccc2[nH]c3nc(SC(C)C)nnc3c2c1	0	85	4	-185	185*	5.1*
COc1ccc(S(=O)(=O)N2c3ccccc3OCC2C)cc1 (centres undefined)	0	102	-2	96*	-96	1.9
O=C1C(Cl)=C(NCCCN2CCOCC2)C(=O)N1CCc1ccccc1	0	121	1	51*	-51	1.4
O=C(NCCc1cccs1)C1CC(c2ccc([N+](=O)[O-])cc2)=NO1 (centres undefined)	0	144*	-5	-62	62	2.3
Nc1ccccc1-c1nnc(-c2ccc(-c3ccccc3)cc2)o1	0	128	2	-46	46	2.5
